# The whole screen tested about 310,000 compounds, of which about 1,300 (0.42%) were called active.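 The calls were made as follows: active = B-score of calcium response area above 5 SD of library B-scores, with initial fluorescence ratio within 5 SD of library; inactive = the rest.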 The sample as a whole holds a higher share of actives than the screen did.
# Target: Short transient receptor potential channel 4 (Mus musculus) (UniProt Q9QUQ5)
# Assay: TRPC4 channel potentiators under submaximal DAMGO – cell-based, mouse TRPC4beta, HEK293 mu-opioid, Fluo-4 calcium, primary screen (AID 2227);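 as to B-score: B-score of integrated fluorescence ratio over time as area under calcium response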
# Conditions: DAMGO EC20, Fluo-4 Ca2+ flux, at 10 µM; stronger effect = higher value
# Chain of Short transient receptor potential channel 4 (Mus musculus) (Q9QUQ5 whole entry, looked up): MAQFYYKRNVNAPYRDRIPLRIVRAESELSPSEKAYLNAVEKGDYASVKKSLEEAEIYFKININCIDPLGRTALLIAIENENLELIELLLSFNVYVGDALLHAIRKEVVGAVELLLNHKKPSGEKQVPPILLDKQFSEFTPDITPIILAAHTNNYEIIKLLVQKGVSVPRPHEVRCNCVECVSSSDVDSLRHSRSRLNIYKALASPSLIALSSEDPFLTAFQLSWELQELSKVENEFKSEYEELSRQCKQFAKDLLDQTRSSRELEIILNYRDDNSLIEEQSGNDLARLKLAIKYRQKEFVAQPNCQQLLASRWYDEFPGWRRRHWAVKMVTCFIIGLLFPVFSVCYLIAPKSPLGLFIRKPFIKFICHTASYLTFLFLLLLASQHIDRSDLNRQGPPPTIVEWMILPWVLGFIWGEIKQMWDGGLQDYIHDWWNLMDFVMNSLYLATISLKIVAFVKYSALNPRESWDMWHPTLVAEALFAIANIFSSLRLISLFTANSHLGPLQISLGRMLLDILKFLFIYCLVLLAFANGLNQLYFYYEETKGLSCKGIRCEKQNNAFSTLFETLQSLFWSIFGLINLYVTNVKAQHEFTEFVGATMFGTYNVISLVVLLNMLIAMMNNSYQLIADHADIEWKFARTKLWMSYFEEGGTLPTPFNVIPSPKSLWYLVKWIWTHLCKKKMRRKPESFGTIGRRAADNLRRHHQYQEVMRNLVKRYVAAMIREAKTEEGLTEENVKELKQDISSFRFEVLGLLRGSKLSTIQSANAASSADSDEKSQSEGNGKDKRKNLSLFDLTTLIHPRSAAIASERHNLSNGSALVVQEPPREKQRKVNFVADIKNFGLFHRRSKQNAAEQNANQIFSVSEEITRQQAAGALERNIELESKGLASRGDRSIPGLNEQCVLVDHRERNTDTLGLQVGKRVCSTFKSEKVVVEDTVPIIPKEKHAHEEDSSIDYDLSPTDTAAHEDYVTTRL
row,Structure (SMILES),B-score
1,CN1CCN(c2ccc(CNS(=O)(=O)c3cccc(F)c3)cc2)CC1,inactive
2,COc1ccccc1N(C)S(=O)(=O)c1ccc(C(=O)NC2CCCCCC2)cc1,inactive
3,CCCCn1c(=S)[nH]c2ccccc2c1=O,inactive
4,CCOC(=O)C1=C(NC(=S)NC(=O)c2ccccc2)c2ccccc2CC1(C)C,25 (active)
5,Cc1ccc(NC(=S)NC(=O)c2ccc(-c3ccccc3)cc2)cc1,inactive
6,CCc1ccc(/C=N/NC(=O)c2nnn(-c3nonc3N)c2CN2CCc3ccccc32)cc1,inactive
7,CC(NC(=O)COc1cccnc1[N+](=O)[O-])c1ccc(Cl)cc1Cl (centres undefined),inactive
8,O=c1c2ccccc2oc2nc(C3CCCCC3)n(Cc3ccco3)c(=O)c12,29 (active)
9,C[C@]12C=CC(=O)C=C1CC[C@@H]1[C@@H]2C(=O)C[C@@]2(C)[C@H]1CC[C@]2(O)C(=O)CO,inactive
10,COc1ccc(/C=C2/S/C(=N/N=C3\CC4CCC3(C)C4(C)C)NC2=O)cc1 (centres undefined),inactive
11,O=C(Nc1cccc(Cl)c1N1CCOCC1)c1cccnc1,inactive
12,CC(NS(=O)(=O)c1ccc(Br)cc1)C(=O)NCC1CCCO1 (centres undefined),inactive
13,O=[N+]([O-])c1cc(S(=O)(=O)CCCN2CCOCC2)ccc1F,inactive
14,COc1nnc(-c2ccc(C)c(S(=O)(=O)N(C)C)c2)c2ccccc12,inactive
15,COc1ccc(OCCn2ccnc2C)cc1,inactive
16,O=C(CN1CCN(Cc2ccccc2)CC1)Nc1ccc(F)c(F)c1,inactive
17,COC(=O)c1cc(S(=O)(=O)N2CCC(C(N)=O)CC2)oc1C,inactive
18,N#Cc1ncc(C(F)(F)F)cc1Oc1cccnc1,inactive
19,C=C(C)COc1ccc(-c2nc(N)ncc2-c2ccccc2OC)c(O)c1,22 (active)
20,CCOC(=O)N1CCN(C(=O)c2ccc(S(=O)(=O)Nc3cccc(C(F)(F)F)c3)cc2)CC1,inactive
21,NS(=O)(=O)c1ccc(NC(=O)COC(=O)c2cc3ccccc3oc2=O)cc1,inactive
22,CCOC(=O)c1cc2cc3ccccc3cc2oc1=O,13 (active)
23,Cc1cc(NC(=O)CCN2CCN(Cc3ccccc3)CC2)ccc1Br,20 (active)
24,COc1ccc(N2CC(C(=O)NCCN3C(=O)S/C(=C\c4cccnc4)C3=O)CC2=O)c(OC)c1 (centres undefined),inactive
25,Cc1ccc(CN(CC(=O)NC2CCCCC2)C(=O)c2csnn2)cc1,inactive
26,O=C(N/N=C/c1ccc(Cl)cc1)c1nc2ccc([N+](=O)[O-])cc2c(=O)[nH]1,inactive
27,CCc1ccc2c(c1)C1(NN=C(c3ccccc3)S1)C(=O)N2 (centres undefined),11 (active)

row,Structure (SMILES),B-score
1,CCCCCCn1cc(C(=O)O)c(=O)c2cc(F)c(N3CCCCC3)cc21,12 (active)
2,O=C1c2ccccc2C(=O)c2c1cccc2N1CCN(Cc2ccccc2)CC1,14 (active)
3,Cc1ccc(Cl)cc1N1CCN(C(=O)c2cccc3c(=O)c(C)c(-c4ccccc4)oc23)CC1,24 (active)
4,Oc1cccc(/C=N/Nc2ccc(Cl)nn2)c1O,inactive
5,CCOc1ccc(S(=O)(=O)NCCCn2ccnc2)cc1NC(C)=O,inactive
6,CC(C)CC(COCc1ccc(Cl)cc1)N1CCN(C(=O)c2ccc(C(F)(F)F)cc2)CCC1=O (centres undefined),inactive
7,CCCOc1ccc(Cn2ccnc2)cc1[N+](=O)[O-],inactive
8,Cc1cc2cc3c(N)[nH]nc3nc2cc1C,11 (active)
9,CCn1cc(C(=O)NCC(=O)NC(C)(C)CO)c(=O)c2cc3c(cc21)OCO3,inactive
10,COc1ccccc1C1C2=C(COC2=O)Nc2cc3c(cc21)OCO3 (centres undefined),inactive
11,COC(=O)Cc1csc(/N=C/c2c(O)n(-c3cccc(C(F)(F)F)c3)c(=O)c3ccccc23)n1,inactive
12,Cc1c(NC(=O)C(=O)N/N=C/c2cccs2)c(=O)n(-c2ccccc2)n1C,inactive
13,COC(=O)c1c(CCl)noc1C(=O)NC(C)C,inactive
14,COc1nc(NC2CCCCC2)nc(N2CCCCCC2)n1,inactive
15,N#Cc1cccc(OC(=O)c2ccc3c(=O)n4c(nc3c2)CCC4)c1,inactive
16,Clc1c(OCCCn2ccnc2)ccc2ccccc12,15 (active)
17,Fc1ccccc1/C=N/Nc1cc(N2CCCCC2)ncn1,inactive
18,O=C(CN1CCN(C(=O)c2ccco2)CC1)Nc1ccc2c(c1)OCO2,inactive
19,O=C1/C(=C\c2ccsc2)NC(=S)N1c1ccccc1,inactive
20,COC(=O)c1cc(N2CCNCC2)nc2ccccc12,39 (active)
21,CCc1c(C)nc(N)n2c(SCC(=O)NC3CCCCC3)nnc12,inactive
22,Cc1ccc(C(=O)COC(=O)c2cccc(N3C(=O)c4c(C)nc5ccccc5c4C3=O)c2)cc1C,inactive
23,CN1CCN(CCCCOc2cccc3ccccc23)CC1,inactive
24,O=C(CN1CCN(S(=O)(=O)c2ccc(F)cc2)CC1)Nc1ccccc1F,inactive
25,COC(=O)C(C)Sc1nc2c(c(=O)n(C)c(=O)n2C)n1Cc1cccc(C)c1 (centres undefined),inactive
26,COCCN(CCOC)S(=O)(=O)c1ccc(/C(O)=C(\C#N)c2nc3ccccc3[nH]2)cc1,11 (active)
27,COCCNC(=S)N1CCC(NC(=O)C23CC4CC(CC(C4)C2)C3)CC1,inactive
